From PubChem BioAssay (NCATS)
Inconclusive results are not listed. Active and inactive are the calls of the source. Calls follow the shape of the dose curve; as a rule, active = well fitted curve in the direction sought with a large enough effect; inconclusive = small, poorly fitted or top-dose-only effect, or another doubt; inactive = no such curve, though single readings can be large; an effect the other way counts as inactive or inconclusive. Residues, ends and D or L forms follow the SMILES beside them. *: point of attachment. Cbz = O=C(OCc1ccccc1)*

Legend:
[1] = Quantitative High-Throughput drug screen in 47 multiple myeloma cell lines against the NCATS MIPE library collection: KMS12BM_JCRB cell viability assay (AID 1918971); also: nearly all actives have a fitted effect of over 35% in size
How it was run: (§1)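 Luminescent ATP measurement with CellTiter-Glo gives viability, scaled between DMSO-only wells (100%) and media-only wells (0%). Cells, 500 per well, faced library compounds for 48 hours at 37C.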

[2] = Quantitative High-Throughput drug screen in 47 multiple myeloma cell lines against the NCATS MIPE library collection: KMS12PE_JCRB cell viability assay (AID 1918972); also: nearly all actives have a fitted effect of over 30% in size; as to viability: series mostly up to about 46 µM
How it was run: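 Steps: seed 500 cells per well; pin-transfer MIPE 4.0 library; incubate 48 h at 37C, 5% CO2, humidified; add CellTiter-Glo, 5 min room temperature; read luminescence.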

[3] = Quantitative High-Throughput drug screen in 47 multiple myeloma cell lines against the NCATS MIPE library collection: KMS26_JCRB cell viability assay (AID 1918975); also: nearly all actives have a fitted effect of over 45% in size
How it was run: as §1

[4] = Quantitative High-Throughput drug screen in 47 multiple myeloma cell lines against the NCATS MIPE library collection: MMM1_PLB cell viability assay (AID 1918976); also: nearly all actives have a fitted effect of over 35% in size
How it was run: (§2)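 Inhibition of viability over 48 h was scored by ATP content (CellTiter-Glo) in 500-cell wells. Zero and full viability were defined by media-only and DMSO-only wells.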

[5] = Quantitative High-Throughput drug screen in 47 multiple myeloma cell lines against the NCATS MIPE library collection: MOLP8_DSMZ cell viability assay (AID 1918977); also: nearly all actives have a fitted effect of over 45% in size
How it was run: as §2

[6] = Quantitative High-Throughput drug screen in 47 multiple myeloma cell lines against the NCATS MIPE library collection: OCIMY1_PLB cell viability assay (AID 1918979); also: nearly all actives have a fitted effect of over 35% in size; as to viability: series mostly up to about 46 µM
How it was run: as §2

[7] = Quantitative High-Throughput drug screen in 47 multiple myeloma cell lines against the NCATS MIPE library collection: MM1S_ATCC cell viability assay (AID 1918980); also: nearly all actives have a fitted effect of over 45% in size
How it was run: as §2

[8] = Quantitative High-Throughput drug screen in 47 multiple myeloma cell lines against the NCATS MIPE library collection: NCIH929_DSMZ cell viability assay (AID 1918978); also: nearly all actives have a fitted effect of over 35% in size
How it was run: as §2

Measured: Potency
Potency is read from the fitted curve at half-maximal effect.

COc1cc(O)c2c(c1)C1OC1C[C@H](O)[C@H](O)C(=O)C=CC[C@H](C)OC2=O (some centres undefined)
active: [1] 1.48 µM | [2] 11.8 µM | [3] 1.87 µM | [4] 18.7 µM | [5] 0.418 µM | [6] 5.26 µM | [7] 2.96 µM

Cc1cncc2cccc(S(=O)(=O)N3CCCN(C(=O)CN)C[C@@H]3C)c12
inactive: [1] | [3] | [5]
active: [2] 16.6 µM | [8] 18.7 µM

CCn1c(=O)c2c(nc(C=Cc3ccc(OC)c(OC)c3)n2C)n(CC)c1=O
active: [2] 20.9 µM | [7] 26.4 µM
not listed: [4]
inactive: all other assays above

Oc1cc2c(cc1O)C1c3ccc(O)c(O)c3OCC1(O)C2 (centres undefined)
active: [7] 9.35 µM
not listed: [4]
inactive: all other assays above

O=C(C=Cc1ccc(CN(CCO)CCc2c[nH]c3ccccc23)cc1)NO
active: [1] 0.0833 µM | [2] 0.0833 µM | [3] 0.105 µM | [4] 0.0662 µM | [6] 0.296 µM | [7] 0.105 µM

CCOC(=O)N1CCN([N+]([O-])=NOc2ccc([N+](=O)[O-])cc2C#N)CC1
active: [1] 1.48 µM | [2] 0.833 µM | [3] 0.935 µM | [4] 0.526 µM | [8] 2.96 µM

Nc1ccn(C[C@@H](CO)OCP(=O)(O)O)c(=O)n1
not listed: [4] | [7]
inactive: all other assays above

CO[C@@H]1[C@@H](O)[C@H](O)[C@@H](n2c3c(Cl)cccc3c3c4c(c5c6cccc(Cl)c6[nH]c5c32)C(=O)NC4=O)O[C@@H]1CO
active: [1] 0.469 µM | [2] 0.743 µM | [3] 2.64 µM | [5] 2.35 µM | [8] 0.833 µM | [6] 2.35 µM | [7] 0.372 µM

CCCNC(=O)[C@H]1O[C@H]1C(=O)N[C@H](C(=O)N1CCC[C@@H]1C(=O)OC)C(C)CC (some centres undefined)
active: [1] 5.26 µM | [2] 6.62 µM | [3] 11.8 µM | [4] 16.6 µM | [5] 2.64 µM | [8] 4.69 µM | [6] 5.9 µM | [7] 2.35 µM

CS[C@H]1SC[C@@H]2C(=O)N(C)[C@H](C(C)C)C(=O)OC[C@H](NC(=O)c3cnc4ccccc4n3)C(=O)N[C@H](C)C(=O)N(C)[C@@H]1C(=O)N(C)[C@H](C(C)C)C(=O)OC[C@H](NC(=O)c1cnc3ccccc3n1)C(=O)N[C@H](C)C(=O)N2C
active: [1] 0.003 µM | [2] 0.001 µM | [3] 0.0132 µM | [4] 0.0118 µM | [8] 0.001 µM | [6] 0.0209 µM

C=CC(=O)Nc1cc(NC(=O)c2ccc(C)c(NC(=O)c3ccno3)c2)cc(C(F)(F)F)c1
active: [1] 23.5 µM | [2] 8.33 µM | [3] 18.7 µM | [5] 18.7 µM | [7] 16.6 µM

O=C(NC1CC1)c1cccc(-c2ccc3c(NC(=O)C4CC4)n[nH]c3c2)c1
active: [1] 8.33 µM | [3] 2.64 µM | [8] 16.6 µM
inactive: [2]

O=C(O)CCCCC(CCSCc1ccccc1)SCc1ccccc1 (centres undefined)
active: [2] 16.6 µM
not listed: [4] | [7]
inactive: all other assays above

Cc1cc(Nc2ncc3c(n2)N(C)C(=O)N(c2cc(NC(=O)c4cccc(C(F)(F)F)c4)ccc2C)C3)n(C)n1
active: [1] 0.526 µM | [2] 1.05 µM | [3] 5.9 µM | [5] 0.296 µM | [8] 1.05 µM

CC(=O)OC[C@@H]1O[C@@H](n2ccc(=O)[nH]c2=O)[C@H](OC(C)=O)[C@H]1OC(C)=O
not listed: [4]
inactive: all other assays above

CCC(C(=O)O)C1CCC(C)C(C(C)C(O)C(C)C(=O)C(CC)C2OC3(C=CC(O)[C@@]4(CC[C@](C)(C5CC[C@@](O)(CC)C(C)O5)O4)O3)C(C)CC2C)O1 (some centres undefined)
active: [1] 0.148 µM | [2] 0.743 µM | [3] 0.526 µM | [4] 6.62 µM | [8] 10.5 µM | [6] 5.26 µM

CC(=O)SCC(Cc1ccccc1)C(=O)NCC(=O)OCc1ccccc1 (centres undefined)
active: [1] 2.35 µM | [2] 1.66 µM | [3] 18.7 µM | [4] 7.43 µM | [8] 1.05 µM | [7] 0.59 µM

Cc1cnc(NC(=O)Nc2cc(Br)c(C)cc2OC[C@@H]2CNCCO2)cn1
active: [1] 9.35 µM | [2] 0.833 µM | [3] 16.6 µM | [5] 4.69 µM | [8] 7.43 µM | [7] 0.662 µM

CC(=O)N[C@@H]1[C@H](O[C@@H]2c3ccc(c(Cl)c3)Oc3cc4cc(c3O[C@H]3O[C@H](CO)[C@@H](O)[C@H](O)[C@H]3NC(=O)CCCCCCCC(C)C)Oc3ccc(cc3Cl)C[C@H]3NC(=O)[C@H](N)c5ccc(O)c(c5)Oc5cc(O)cc(c5)[C@H](NC3=O)C(=O)N[C@H]4C(=O)N[C@H]3C(=O)N[C@@H]2C(=O)N[C@@H](C(=O)O)c2cc(O)cc(O[C@H]4O[C@H](CO)[C@@H](O)[C@H](O)[C@H]4O)c2-c2cc3ccc2O)O[C@H](CO)[C@@H](O)[C@@H]1O
not listed: [4] | [7]
inactive: all other assays above

C=CC[C@@H]1C=C(C)C[C@H](C)C[C@H](OC)[C@H]2O[C@@](O)(C(=O)C(=O)N3CCCC[C@H]3C(=O)O[C@H](C(C)=C[C@@H]3CC[C@H](O)[C@H](OC)C3)[C@@H](C)[C@@H](O)CC1=O)[C@@H](C)C[C@@H]2OC
active: [1] 1.48 µM | [2] 1.87 µM | [3] 0.935 µM | [5] 1.32 µM | [8] 3.32 µM | [6] 2.64 µM | [7] 1.18 µM

NC1=N[C@H]2[C@H](CS[C@H]2CCCCC(=O)O)N1
not listed: [4] | [8]
inactive: all other assays above

C=C(C)[C@@H]1CC[C@]2(C)CC[C@]3(C)[C@H](CC[C@@H]4[C@@]5(C)CC[C@H](O)C(C)(C)[C@H]5CC[C@]43C)[C@@H]12
inactive: [1] | [2] | [3] | [8]

COc1ccc(C=Cc2cc(OC)c(OC)c(OC)c2)cc1NC(=O)[C@H](N)CO
active: [1] 0.0166 µM | [2] 0.0118 µM | [3] 0.0332 µM | [4] 0.0187 µM | [5] 0.0662 µM | [8] 0.0059 µM | [7] 0.0209 µM

O=C(O)C=Cc1ccc(Cn2ccnc2)cc1
not listed: [4] | [8]
inactive: all other assays above

C#CCC(Cc1cnc2nc(N)nc(N)c2n1)c1ccc(C(=O)N[C@@H](CCC(=O)O)C(=O)O)cc1 (some centres undefined)
active: [3] 0.105 µM | [8] 0.118 µM | [7] 0.0187 µM
not listed: [5]
inactive: all other assays above

OC[C@@H](O)[C@@H](O)[C@H](O)[C@@H](O)CO
inactive: [1] | [2] | [3] | [5] | [6]

CC(C)C[C@@H](C=O)NC(=O)[C@H](CC(C)C)NC(=O)[C@H](CC(C)C)NC(=O)OCc1ccccc1 (Cbz-Leu-Leu-Leu-aldehyde)
active: [1] 0.469 µM | [2] 0.105 µM | [3] 0.59 µM | [4] 2.35 µM | [8] 0.118 µM | [6] 0.332 µM | [7] 0.166 µM

CCOC(=O)[C@@H](N)Cc1ccc(-c2cc(O[C@H](c3ccc(Cl)cc3-n3ccc(C)n3)C(F)(F)F)nc(N)n2)cc1
active: [1] 20.9 µM | [2] 10.5 µM | [3] 18.7 µM | [4] 11.8 µM | [5] 11.8 µM | [8] 18.7 µM | [6] 18.7 µM | [7] 2.96 µM

Cn1cnc(=N)c2[nH]cnc21
active: [1] 0.105 µM | [2] 0.0935 µM | [3] 0.132 µM | [4] 0.148 µM | [5] 0.0418 µM | [8] 0.132 µM | [6] 0.743 µM | [7] 0.0935 µM

CC(=O)OCC(=O)[C@@]12N=C(C)O[C@H]1C[C@H]1[C@@H]3CCC4=CC(=O)C=C[C@]4(C)[C@@H]3[C@@H](O)C[C@@]12C
active: [5] 16.6 µM | [7] 5.9 µM
inactive: [1] | [2] | [3] | [4]

C[C@H]1[C@@H](OC(=O)CCC(=O)O)O[C@@H]2O[C@@]3(C)CC[C@@H]4[C@H](C)CC[C@@H]1[C@@]24OO3
active: [1] 5.26 µM | [2] 1.05 µM | [3] 14.8 µM | [4] 5.9 µM | [6] 14.8 µM | [7] 18.7 µM

CN(C)CCN1C(=O)c2cccc3cc(N)cc(c23)C1=O
active: [1] 5.26 µM | [2] 18.7 µM | [3] 20.9 µM | [4] 11.8 µM | [5] 23.5 µM | [8] 8.33 µM | [6] 23.5 µM | [7] 14.8 µM

CC(C)OC(=O)[C@H](C)N[P@](=O)(OC[C@H]1O[C@@H](n2ccc(=O)[nH]c2=O)[C@](C)(F)[C@H]1O)Oc1ccccc1
active: [1] 1.66 µM
not listed: [4]
inactive: all other assays above

Cc1ccc([N+](=O)[O-])cc1S(=O)(=O)N(C)N=Cc1cnc2ccc(Br)cn12
active: [1] 0.0662 µM | [2] 0.0209 µM | [3] 0.0235 µM | [5] 0.0083 µM | [6] 0.0526 µM | [7] 0.0296 µM

OCCN1C[C@H](O)[C@@H](O)[C@H](O)[C@@H]1CO
inactive: [1] | [2] | [3] | [8]

COc1ccnc2[nH]cc(C(=O)C(=O)N3CCN(C(=O)c4ccccc4)C[C@@H]3C)c12
not listed: [4]
inactive: all other assays above
